HADH2 inhib: blocks human hydroxyacyl-CoA dehydrogenase type II; Q99714; recombinant HADH2, NADH fluorescence, beta-hydroxybutyryl-CoA; Potency, µM (series often up to 57.1 µM), without a hit: at the top dose activity change, negative = inhibition, hits mostly inhibitors; 73,000 compounds, 3.4% hits; also: potency is read from the fitted curve at half-maximal effect; % is scaled to controls: 0 for no effect and ±100 for the full control effect; nearly all actives have a fitted effect of over 60% in size
Target sequence (Q99714 whole entry, looked up, one chain of several): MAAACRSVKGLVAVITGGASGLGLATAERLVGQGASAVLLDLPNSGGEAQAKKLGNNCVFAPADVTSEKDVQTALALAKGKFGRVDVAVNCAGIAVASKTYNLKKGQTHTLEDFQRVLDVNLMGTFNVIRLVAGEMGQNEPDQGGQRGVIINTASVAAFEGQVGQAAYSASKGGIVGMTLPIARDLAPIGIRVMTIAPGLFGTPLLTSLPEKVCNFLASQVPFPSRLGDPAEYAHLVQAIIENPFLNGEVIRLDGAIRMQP
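Activity measured as NADH fluorescence gain (360/450 nm), taken as the change between first and last reads of a 4-min kinetic run. Conditions: pH 9.0 Tris buffer, 20 nM E. coli-expressed His-tagged enzyme, 1 mM NAD+, 90 uM beta-hydroxybutyryl-CoA; 15-min compound preincubation.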
A350 fluor: A350 region autofluorescence; Compound autofluorescence, 340/450 nm, Alexa 350 dye-equivalents; hits give high values; max dye-equivalent concentration, M; 59,000 compounds, 11% hits; AID 590; in the data active = max dye-equivalent concentration above about 10 nM; inconclusive = mostly about 1.1 nM to 9.6 nM
USP2a inh: blocks human ubiquitin-specific protease USP2a. USP2a enzymatic assay, qHTS inhibition. 60,000 compounds, 0.1% hits. AID 927. Potency, µM (series often up to 38.3 µM), inactives show top-dose activity change, negative = inhibition, usual class: inhibitors; also: potency is read from the fitted curve at half-maximal effect; nearly all actives have a fitted effect of over 60% in size
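USP2 core (20nM final) preincubated 30 min RT with compound, then Ub-PLA2 20nM and NBD C6-HPC 20uM final added; buffer 20mM Tris-HCl pH 8.0, 2mM CaCl2. Fluorescence Ex 460/Em 535 read at 0 and 2.5 h; normalized to NEM.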
AID923: qHTS Assay for Allosteric/Competitive Inhibitors of Caspase-1: Spectroscopic Profiling in AFC Spectral Region; 75,000 compounds, 1.1% hits; compound fluorescence, AFC spectral region (405/520 nm); Potency, µM (top dose mostly 57.5 µM), without a hit: top-dose fluorescence increase, usual class: activators; AID 923, 2007; also: potency is read from the fitted curve at half-maximal effect; 0% is about no effect
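Baseline compound fluorescence (AFC region, 405 nm ex/520 nm em) taken from the intercept of kinetic reads with 50 nM caspase-1 and 5 uM Ac-WEHD-AFC; normalized to an on-plate AFC standard curve; compounds titrated up to 57 uM.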
4-MU autofl: compounds fluorescent in 4-MU spectral region; compound autofluorescence, 340/450 nm, 4-MU equivalents; hits give high values; max dye-equivalent concentration, M; 59,000 compounds, 11% hits; AID 589; in the data active = max dye-equivalent concentration above about 10 nM; inconclusive = mostly about 1.1 nM to 9.6 nM
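Compounds in 100 mM Tris, pH 8.0, sat 15 min at room temperature before fluorescence was read at 340 nm excitation/450 nm emission; a per-plate six-point 4-MU standard curve converted signals to dye-equivalent concentration at each compound concentration.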
HSD17B inhib: blocks hydroxysteroid 17-beta dehydrogenase activity | Potency, µM (titrated, usually from 57.1 µM), inactives show at the top dose activity change, negative = inhibition, usual class: inhibitors | AID 893 | recombinant HSD17B10, NADH fluorescence kinetic | Q99714 | 75,000 compounds, 7.6% hits;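 also: the protocol describes HADH2 (HSD17B10) and not the HSD17B4 of the title; potency is read from the fitted curve at half-maximal effect; % is scaled to controls: 0 for no effect and ±100 for the full control effect; nearly all actives have a fitted effect of over 70% in size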
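20 nM HADH2, pH 9.0 Tris/Tween; cpd preinc 15 min RT; start w/ 1 mM NAD+ + 90 uM b-hydroxybutyryl-CoA; kinetic fluor ex360/em450 q30s x 4 min; delta last-first.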
* marks the source's active call; other numbers are inactive results; i = inactive; u = inconclusive; x = not tested or not shown; [ ] = dose if it differs, or a comment. In the library only some 13% were active in any assay of this set; here they are far more common. Unless noted, calls follow the shape of the dose curve; as a rule, active = well fitted curve in the direction sought with a large enough effect; inconclusive = small, poorly fitted or top-dose-only effect, or another doubt; inactive = no such curve, though single readings can be large; an effect the other way counts as inactive or inconclusive.

SMILES	HADH2 inhib	A350 fluor	USP2a inh	AID923	4-MU autofl	HSD17B inhib
COc1cccc(Nc2ncnc3c2cnn3-c2cccc(C)c2)c1	0%	x	x	0%	x	u
CC(C)CC1(C)NC(=O)N(CCN2C(=O)c3ccccc3C2=O)C1=O (configuration not stated)	-7%	i	-16%	-4%	i	11%
CNc1ccnc(-c2ccccc2C(F)(F)F)n1	23%	i	-13%	-1%	i	-2%
CC(C)CN1CC[C@@]2(CCCN(C(=O)c3cnccn3)C2)C1	15%	i	14%	0%	i	-1%
C/C(CCN1CCCCc2nc(C)c(C)cc21)=N\O[C@@H](C)c1cc(-c2c(C)cc(C)cc2C)no1	-8%[11.4 µM]	x	x	-2%[11.5 µM]	x	-4%[11.4 µM]
CCOc1ccc(-c2nnc3ccc(SCC(=O)NCc4ccco4)nn23)cc1	u	2.5e-08M*	12%	7%	2.5e-08M*	u
Cc1ccc2oc(-c3cccc(NC(=O)C4CCCO4)c3)nc2c1 (configuration not stated)	-71%	i	31%	-1%	i	25µM*
Cc1ccc2[nH]c(=O)c(CN(CCO)C(=O)NCc3ccccc3)cc2c1	-2%	u	12%	-1%	i	u
N#C/C(=C(/O)CSc1nnc(Cc2cccs2)n1C1CCCCC1)c1nc2ccccc2[nH]1	u	u	21%	6%	u	32µM*
CN(C)S(=O)(=O)c1ccc(Nc2ccc(O)c3c2C(=O)c2c([N+](=O)[O-])ccc(O)c2C3=O)cc1	1%[11.4 µM]	i	x	-2%[11.5 µM]	i	-5%[11.4 µM]
COc1ccccc1N(C(=O)c1snc(C(N)=O)c1N)C(C(=O)NC1CCCC1)c1ccco1 (configuration not stated)	-22%	4.7e-07M*	21%	13%	3.1e-07M*	32µM*
Cc1noc(C)c1C(=O)Nc1sc2c(c1C(N)=O)CCC2	u	1.6e-07M*	21%	1%	1.9e-07M*	x
CCOC(=O)c1cccc(S(=O)(=O)N(CCO)Cc2cc3cc(OC)ccc3[nH]c2=O)c1	24%	5.3e-08M*	9%	1%	6.2e-08M*	u
Cc1ccc2[nH]c(=O)c(CN(CCO)Cc3nnnn3CCc3ccccc3)cc2c1	16%	1.5e-08M*	6%	8%	1.7e-08M*	u
CCOc1ccc(-c2nnc(-c3cccs3)o2)cc1OCC	36%	1.4e-08M*	-10%	1%	1.3e-08M*	16µM*
O=S(=O)(NCCc1ccncc1)c1cc(Br)ccc1F	-2%	i	1%	-1%	i	0%
O=C(OCCNC(=O)c1cc2ccccc2oc1=O)c1cccnc1	u	1.8e-08M*	4%	-2%	1.9e-08M*	u
Nc1nc2sc3c(c2cc1C(=O)N1CCOCC1)CCCC3	-7%[11.4 µM]	x	-4%[7.66 µM]	1%	x	25µM*
Cc1ccc(C2C3=C(CC(C)(C)CC3=O)Nc3n[nH]c(C)c32)cc1 (configuration not stated)	-19%	2.9e-07M*	3%	-3%	2.1e-07M*	25µM*
CCn1nnnc1-c1ccc(OC)c(S(=O)(=O)Nc2ccc(OC)cc2)c1	9%	i	4%	-2%	i	5%
Cc1cc(C)n(C(=O)c2ccc(C)c(S(=O)(=O)N3CCCC3)c2)n1	3%	i	1%	1%	i	8%
CCCc1nc2oc(C(=O)OCC)c(N)c2c2c1COC(C)(C)C2	95%	5.5e-07M*	3%	4%	4e-07M*	25µM*
COCc1cc(C)nc(N2CCc3ccccc32)c1C#N	-12%	3.6e-08M*	7%	6%	3.3e-08M*	u
CC1(C)C[C@@H]2C(=O)CCC3O[C@@]3(C)CCC21 (some centres not stated)	x	x	-10%	-1%	x	3%
S=C([S-])NCCNC(=S)[S-].[Zn+2]	4µM*	x	x	0%	x	5µM*
SMILES	HADH2 inhib	A350 fluor	USP2a inh	AID923	4-MU autofl	HSD17B inhib
CCc1cc(C(=O)Cc2cnn(-c3ccccc3)c2)c(O)cc1O	u	x	4%	4%	x	32µM*
COc1ccc(-c2cc3nc(C)c(CCC(=O)N4CCCCC4)c(C)n3n2)c(OC)c1	12%	u	-4%	-2%	u	-17%
Cc1ccc(-c2ccccc2NC(=O)C2C3C=CC(C3)C2C(=O)O)o1 (configuration not stated)	x	2e-08M*	x	x	1.7e-08M*	x
COCCOC(=O)c1[nH]c2c(c1C)C(=O)CC(c1ccco1)C2 (configuration not stated)	-19%	x	x	2%	x	25µM*
CN(C)Cc1cc(O)c(O)c(CN(C)C)c1	0.5µM*	i	x	0%[11.5 µM]	i	-15%[11.4 µM]
S=C(Nc1ccc2cn[nH]c2c1)Nc1ccc2cn[nH]c2c1	u	i	x	-1%[11.5 µM]	i	u
O=C(Cc1cccs1)Nc1ccc(N2CCOCC2)cc1	-3%	x	16%	-3%	x	-5%
CCOc1ccc2[nH]c(=O)c(CN(Cc3ccc(C)cc3)C(=O)N3CCCC3)cc2c1	23%	2.7e-08M*	-6%	1%	3.5e-08M*	u
CN(Cc1ccco1)c1ccnc(-c2ccoc2)n1	3.2µM*	i	-14%	6%	i	u
N=c1c2c(-c3ccccc3)c(-c3ccccc3)oc2ncn1CCCN1CCOCC1	9%	1.7e-08M*	46%	1%	1.6e-08M*	142%
COc1cc(OC)c(-c2nn3c(-c4ccco4)nnc3s2)cc1OC	40µM*	2.9e-07M*	26%	2%	2.3e-07M*	u
Cn1cccc1C(=O)NC(=O)CSc1nnc(C2CC2)n1-c1ccccc1	-2%	i	9%	1%	i	-2%
Cc1nn2c3c(cnc2c1-c1ccccc1)C(=O)CC(C)C3 (configuration not stated)	6%	u	-1%	0%	u	4%
COc1cccc(OC)c1C(=O)Nc1nc2ccc(S(C)(=O)=O)cc2s1	x	i	x	x	i	x
CCCCNC1=C(Br)C(=O)CC(C)(C)C1	x	i	x	x	i	x
COc1cccc(CC(NC(C)=O)C(=O)NC2CCN(c3nc(C)cc(C)c3C#N)CC2)c1OC (configuration not stated)	15%	1.1e-07M*	7%	-1%	8.6e-08M*	25µM*
Cc1cc2c(=O)n(NC(N)=O)c(C)nc2s1	-11%	i	x	-1%	i	10%
CC(=O)OC1CC2C(C)(C)C(=O)C=C[C@]2(C)C2CC[C@@]3(C)C(c4ccoc4)OC(=O)C4O[C@@]43[C@]12C (some centres not stated)	x	x	27%	0%	x	5%
COc1ccccc1-c1nnc(NC(=O)OCC(C)C)s1	52%	i	7%	-3%	i	10µM*
